Values joined by “and” are separate entries in the source; they are usually repeats but may differ in a detail not shown here. Equal entries are not always repeated. The campaign covered roughly 650,000 compounds. About 5,900 (0.91%) were called active. Cut-off read from the data, not from the text of the source: active = inhibition above about 50%; inactive = the rest. Only a selection was taken, and actives are over-represented in it overall.
Biological target: Microphthalmia-associated transcription factor (Homo sapiens) (UniProt O75030)
Assay: MITF inhibitors, primary screen, biochemical, AlphaScreen, human (AID 1259374);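 note: 0% = vehicle wells with protein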
Settings: AlphaScreen MITF homodimerization, bead proximity signal; at 2.6 µM; hits give high values

Microphthalmia-associated transcription factor (Homo sapiens), sequence (O75030 whole entry, looked up): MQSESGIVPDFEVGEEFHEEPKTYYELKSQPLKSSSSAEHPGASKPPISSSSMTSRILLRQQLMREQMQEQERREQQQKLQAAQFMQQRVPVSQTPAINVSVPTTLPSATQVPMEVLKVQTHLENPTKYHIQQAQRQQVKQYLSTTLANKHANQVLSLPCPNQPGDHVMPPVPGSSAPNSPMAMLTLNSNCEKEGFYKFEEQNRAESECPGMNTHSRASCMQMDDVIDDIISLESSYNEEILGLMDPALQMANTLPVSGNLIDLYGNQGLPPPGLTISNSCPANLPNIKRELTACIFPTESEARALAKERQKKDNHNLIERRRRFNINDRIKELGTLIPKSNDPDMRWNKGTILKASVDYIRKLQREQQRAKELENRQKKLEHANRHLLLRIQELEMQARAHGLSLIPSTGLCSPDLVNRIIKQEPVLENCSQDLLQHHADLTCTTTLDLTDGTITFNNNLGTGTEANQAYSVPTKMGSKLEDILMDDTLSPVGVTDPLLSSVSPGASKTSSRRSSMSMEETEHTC

Row | Compound | inhibition
1 | OCCC1CN(Cc2ccc(F)c(F)c2)CCN1C1CCCC1 (stereo not drawn) | -7.36% (inactive)
2 | O=C(c1ccc2c(c1)OCO2)N1CCCCC1c1nc2ccccc2[nH]1 (stereo not drawn) | 10.6% (inactive)
3 | COc1cc(CN2CCOCC2)cc(OC)c1OC | 5.88% (inactive)
4 | CN(Cc1ccccc1)C(=O)CCC1CCN(C(=O)CCc2ccccn2)CC1 | -1.89% (inactive)
5 | O=S(=O)(c1ccc2ccccc2c1)N1CCN(CC2CC3C=CC2C3)CC1 (stereo not drawn) | -6.53% (inactive)
6 | CCOc1ccccc1N1C(=O)c2nccnc2C1=O | 1.76% (inactive)
7 | COc1ccc(Nc2cc(N3CCN(c4ncccn4)CC3)c3noc4c3c2C(=O)c2ccccc2-4)cc1 | 0.37% (inactive)
8 | Cc1ccc(N2C(=O)NC(=O)/C(=C\c3ccc(I)o3)C2=O)cc1C | 41.7% (inactive)
9 | Cn1c(=O)oc2cc(S(=O)(=O)N3CCC(C(=O)NC(C)(C)C)CC3)ccc21 | 70.2% (active)
10 | CCOC(=O)N/N=C/c1ccc(OS(=O)(=O)c2ccc(C)cc2)c(OC)c1 | 2.78% (inactive)
11 | COc1cc(Nc2ncnc3c2nc(N2CCOCC2)n3C(C)C)cc(OC)c1OC | 54.5% (active)
12 | COc1ccccc1N=Cc1cccc(O)c1O | -5.98% (inactive)
13 | O=C(c1ccccc1)c1ccc(OCC(O)CNCC2CCCO2)cc1 (stereo not drawn) | 12.1% (inactive)
14 | O=C(CSc1cccc[n+]1[O-])Nc1nc2ccccc2s1 | 14.6% (inactive)
15 | O=C(Nc1cncc(-c2ccncc2)c1)C1COc2cc3ccccc3cc2O1 (stereo not drawn) | 3.75% (inactive)
16 | CCCn1c(SCC(=O)NC2CCCCC2C)nnc1-c1cccnc1 (stereo not drawn) | 0.55% (inactive)
17 | N#Cc1c(-n2ncnc2-c2ccccc2)sc2c1CCCC2 | -14.9% (inactive)
18 | NS(=O)(=O)c1ccc(NSc2ccccc2[N+](=O)[O-])cc1 | 13.8% (inactive)
19 | COc1cc(CN2CCN(Cc3ccco3)CC2)c([N+](=O)[O-])cc1OC | 84.4% (active)
20 | COc1ccc(CN2CCN(Cc3ccccc3C(F)(F)F)CC2)cc1OC | 75.6% (active)
21 | COc1ccc2c(c1)CC(C(=O)Nc1ccc(-c3ccncc3)cc1Oc1ccccc1)CO2 (stereo not drawn) | 12.9% (inactive)
22 | CC(C)CCN1CCNC(=O)C1CC(=O)N1CCCO1 (stereo not drawn) | 1.48% (inactive)
23 | CC(C)[C@@H](CO)Nc1ccc2ncc(-c3ccccc3F)n2n1 | -14.3% (inactive)
24 | NC(=O)C1CCCN(Cc2cccc(Cl)c2)C1 (stereo not drawn) | 31.1% (inactive)
25 | CN1CCN(c2nccnc2-c2cccc(C(=O)NCCO)c2)CC1 | 4.98% (inactive)

Row | Compound | inhibition
26 | O=C(CN1CCCCCC1)N/N=C/c1ccc(Cl)cc1 | 20% (inactive)
27 | CSc1cccc(NC(=O)C2C3C=CC4(O3)C2C(=O)N(CCCN2CCCC(C)C2)C4C(=O)NC2CCCCC2)c1 (stereo not drawn) | 1.08% (inactive)
28 | Cc1ccc(N2C(=O)CN(S(C)(=O)=O)CC2(C)C(=O)NC2CCCC2)cc1C (stereo not drawn) | -2.11% (inactive)
29 | CCOC(=O)c1[nH]c(COC(C)=O)c(CCC(=O)OC)c1C | -19.8% (inactive)
30 | Cc1cc2nc(N3CCCN(Cc4cccnc4)CC3)nc(C)c2cc1C | 6.51% (inactive)
31 | Fc1cccc(Cl)c1Cn1nnc(-c2ccncc2)n1 | 74% (active)
32 | C[n+]1ccc(C(=O)N/N=C/c2ccc(Cl)cc2Cl)cc1 | 0.41% (inactive)
33 | Cc1ccc(OCCCCNCCN2CCOCC2)c(Br)c1 | 65.7% (active)
34 | COc1ccccc1NC1=C/C(=N/S(=O)(=O)c2ccc(F)cc2)c2ccccc2C1=O | 67.4% (active)
35 | O=S(=O)(c1ccc(-c2csc(N3N=C(c4cccs4)CC3c3ccc(F)cc3)n2)cc1)N1CCCCC1 (stereo not drawn) | 12% (inactive)
36 | Oc1c(CN2CCN(c3cccc(Cl)c3)CC2)cc(Br)c2cccnc12 | -1.04% (inactive)
37 | COc1cccc(CN2CCN(CCCc3ccccc3)CC2CCO)c1 (stereo not drawn) | 69% (active)
38 | CCOC(=O)c1cc2cccnc2nc1C | 12.4% (inactive)
39 | COc1ccc(C(=O)N/N=C/c2c(O)ccc3ccccc23)cc1 | 16.9% (inactive)
40 | O=C(Nc1nc2ccccc2s1)C(Cc1ccccc1)N1C(=O)c2ccccc2C1=O (stereo not drawn) | -3.65% (inactive)
41 | CCN(CC)CCN(CC)Cc1c(F)cccc1F | 6.2% (inactive)
42 | O=C1NC(c2ccccc2[N+](=O)[O-])C(C(=O)c2cccs2)C(O)(C(F)(F)F)N1 (stereo not drawn) | 58.9% (active)
43 | O=C(C1CCN(c2nc3ccccc3n3cccc23)CC1)N1CCN(c2ccccn2)CC1 | 10.7% (inactive)
44 | Cc1c(C(=O)C(=O)N2CCCC2)c2ccccc2n1C | -1.62% (inactive)
45 | CCOC(=O)CSc1ccc(C(=O)N2CCN(Cc3ccc(OC)c(OC)c3OC)CC2)cc1[N+](=O)[O-] | -5.49% (inactive)
46 | O=C(Nc1cccc(N2CCC(N(CC3CCC3)CC3CCCO3)CC2)c1)c1cccnc1 (stereo not drawn) | 21.5% (inactive)
47 | COc1ccc(CN2CCN(C3CCC(C)CC3)CC2)c(OC)c1OC (stereo not drawn) | 63.1% (active)
48 | COc1ccc(Cn2nc(-c3ccncc3)oc2=O)cc1 | 3.66% (inactive)
49 | CSc1ccccc1N1C(=O)[C@@H]2C[C@H]1CN2C(=O)CCc1ccc2c(c1)OCO2 | -0.38% (inactive)
50 | COC(=O)C1(C)NC(c2ccc(C)cc2)C2C(=O)N(c3ccc(F)cc3)C(=O)C21 (stereo not drawn) | 77.9% (active)

Row | Compound | inhibition
51 | Cc1cc(NC(=O)c2ccc(N(C)C)cc2)no1 | 7.76% (inactive)
52 | O=C(OCC(=O)N1CCN(C(=O)c2ccco2)CC1)c1ccc(O)cc1 | -0.03% (inactive)
53 | O=C(Cc1ccccc1[N+](=O)[O-])NNC(=O)Nc1ccccc1C(F)(F)F | 13.8% (inactive)
54 | C1=CC2CC1CC2CN1CCN(Cc2c[nH]c3ccccc23)CC1 (stereo not drawn) | 64.4% (active)
55 | C=CCN=Cc1c(C)[nH]n(-c2ccc([N+](=O)[O-])cc2)c1=O | 0.33% (inactive)
56 | Cc1cc(NC(=O)CNCCCN(C)C)no1 | 64.8% (active)
57 | COc1ccc(-c2cc(C(=O)OCC(=O)/C(C#N)=C(\C)N)c3ccccc3n2)cc1 | 7.78% (inactive)
58 | CCOc1ccccc1N(CC(=O)NC(C)(C)CC)C(=O)CCC(=O)Nc1nccs1 | -1.1% (inactive)
59 | O=C(CC(Nc1ccc2ccccc2c1)c1cccnc1)c1ccccc1 (stereo not drawn) | 1.3% (inactive)
60 | O=C(NCc1ccco1)c1ccc2c(c1)C(=O)N(Cc1cccnc1)C2=O | -3.01% (inactive)
61 | CC(C)C[C@@H]1NC(=O)[C@@H]2C[C@H](NC(=O)Nc3c(Cl)cccc3Cl)CN2C1=O | 2.93% (inactive)
62 | CCOC(=O)COc1cc2occ(Oc3cnn(-c4ccccc4)c3)c(=O)c2cc1CC | 9.58% (inactive)
63 | OCCC1CN(Cc2cccc(F)c2)CCN1C1CCCC1 (stereo not drawn) | 14.7% (inactive)
64 | CN1C(=O)c2ccc(NC(=O)c3c(F)cccc3F)cc2C1=O | 4.14% (inactive)
65 | CC(C)NC(=O)Nc1ccc(CN2CCN(C)CC2)cc1 | -5.21% (inactive)
66 | CC(=O)c1cccc(N2C(=O)c3ccc([N+](=O)[O-])cc3C2=O)c1 | 4.17% (inactive)
67 | CCCNCc1nc(-c2ccc(OC)c(OC)c2)no1 | 11.7% (inactive)
68 | Cc1ccc(OCCN2CCNCC2)cc1C | 9.7% (inactive)
69 | CN1CCN(CCOCCOc2ccc3c(c2)CCC3)CC1 | 11.3% (inactive)
70 | COc1ccc(CNCC2CN(CC(C)C)CCO2)cc1 (stereo not drawn) | 54.3% (active)
71 | N#Cc1nc(COc2cccc(Cl)c2)oc1NCCCn1ccnc1 | 62.2% (active)
72 | O=C(CCCn1c(SCC(=O)c2ccc(Cl)c(Cl)c2)nc2ccsc2c1=O)NCCc1ccccc1 | 2.74% (inactive)
73 | CCCNC(=O)N1CCCC(N2CCN(Cc3ccc4c(c3)OCO4)CC2)C1 (stereo not drawn) | 12.8% (inactive)
74 | CCCN(CCC)C(=O)C(Cc1ccccc1)N1C(=O)C2C3C=CC(C3)C2C1=O (stereo not drawn) | -7.73% (inactive)
75 | COc1cc(C(=O)NC(c2ccccc2Cl)c2cc([N+](=O)[O-])c3cccnc3c2O)cc(OC)c1OC (stereo not drawn) | 24.9% (inactive)

Row | Compound | inhibition
76 | Cc1ccccc1NC(=O)C(=O)N1CCCCC1 | -9.16% (inactive)
77 | O=S(=O)(c1cc(Br)ccc1Br)N1CCN(CCO)CC1 | 7.82% (inactive)
78 | COc1ccccc1C(=O)N1CCN=C1SCc1cccnc1 | -16.8% (inactive)
79 | CC(C(=O)O)N1C(=O)S/C(=C\c2ccccc2)C1=O (stereo not drawn) | 8.38% (inactive)
80 | CCc1cccc(OCCOCCn2ccnc2)c1 | 65.1% (active)
81 | Cc1ccc(S(=O)(=O)N/N=C/c2cccnc2)cc1[N+](=O)[O-] | -30.1% (inactive)
82 | COc1cc(Br)cc(/C=N/NC(=O)c2cc(-c3ccccc3)n[nH]2)c1O | -36.5% (inactive)
83 | Cc1ccc(OCCN2CCNCC2)c(Cl)c1 | 36.1% (inactive)
84 | O=C(NCc1ccccc1)NC(=O)c1cccnc1 | 22.7% (inactive)
85 | O=C(OCCN1CCOCC1)C1(c2ccccc2)CCCCC1 | 3.29% (inactive) and -3.71% (inactive)
86 | Cc1cccc(CNc2ncnc3sc(C(=O)N(C)C4CCOC4)c(C)c23)n1 (stereo not drawn) | -1.76% (inactive)
87 | O=C(Nc1ccc(N2CCC(NCc3ccc4c(c3)OCO4)CC2)cc1)C1CCCC1 | -10.3% (inactive)
88 | CCCn1c(=O)c(C(=O)NCc2ccc(Cl)cc2)c(O)c2ccccc21 | 13.8% (inactive)
89 | Cc1ccc(CN2CCOCC2)c(C)c1 | -2.63% (inactive)
90 | CNC(=O)/C(C#N)=C/c1cn(CC(=O)NCCOC)c2ccccc12 | 5.66% (inactive)
91 | O=Cc1ccc(OCc2ccc([N+](=O)[O-])cc2)c(I)c1 | 9.55% (inactive)
92 | c1ccc(CN2CCN(Cc3ccco3)CC2)cc1 | 12.7% (inactive)
93 | COc1ccccc1-c1nnc(SCCN2CCOCC2)n1C | 0.66% (inactive)
94 | O=C(CCN1C(=O)C2CCCCC2C1=O)N1CCc2c(nc(N3CCCC3)[nH]c2=O)C1 (stereo not drawn) | -0.41% (inactive)
95 | O=S(=O)(NCc1cccnc1)c1ccc(-n2cnnn2)cc1 | -8.13% (inactive)
96 | Cc1cccc(CSc2n[nH]c(=O)[nH]c2=O)c1 | 58.5% (active)
97 | COc1cc(N/N=C(\C)c2ccc([N+](=O)[O-])cc2)ncn1 | 9.19% (inactive)
98 | CN1CCN(c2cc(NCCCC(=O)O)c3c4c(onc24)-c2ccccc2C3=O)CC1 | 10.3% (inactive)

— PubChem BioAssay AID1259374 (The Scripps Research Institute Molecular Screening Center, 2018)
